Test results: the supplement of paper PMC6555819

Legend:
Test in all cases: PBM binding z-score (relative to random genomic background probes); higher = stronger binding; sequences stand for … in GC…GCGATTGACAGCGTAGAATGAAGG
[1] = system: RARb homodimer (NR concentration 270 nM)
Outline: (§1)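 Each nuclear receptor dimer, without ligand, was incubated for 1 h on custom Agilent 4×180K protein-binding microarrays. Binding was detected with antibodies against each partner (one per run), and scanned fluorescence was regression-normalized. The binding z-scores are referenced to random human genomic background probes.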

[2] = system: RARg:RXRa (NR concentration 270 nM, RXRa partner concentration 90 nM)
Outline: as §1

[3] = system: RARg homodimer (NR concentration 270 nM)
Outline: as §1

[4] = system: RXRa DBDmut IVT, anti-RXR (DBD mutation: RXRa K156A/R161A, NR concentration 90 nM)
Outline: as §1

[5] = system: RXRa homodimer (NR concentration 180 nM)
Outline: as §1

[6] = system: THRa:RXRa (NR concentration 90 nM, RXRa partner concentration 90 nM)
Outline: as §1

[7] = system: THRa homodimer (NR concentration 90 nM)
Outline: as §1

[8] = system: VDR:RXRa (NR concentration 270 nM, RXRa partner concentration 90 nM)
Outline: as §1

[9] = system: VDR homodimer (NR concentration 270 nM)
Outline: as §1

Sequence	PBM binding z-score [1]	PBM binding z-score [2]	PBM binding z-score [3]	PBM binding z-score [4]	PBM binding z-score [5]	PBM binding z-score [6]	PBM binding z-score [7]	PBM binding z-score [8]	PBM binding z-score [9]
CCTTACGGGTCAAGGTTATTGCACGGGTGGTACG	3.5	4.83	4.5	0.197	5.06	3.04	0.977	3.42	1.95
CTACCAAGATGAACAAGGTCGTTGATTACTATTC	1.24	0.579	0.551	1.52	0.837	1.77	1.54	2.52	2.53
CTTCCAAGGTCAGAGAGGTCAGTGAATGCCGAGT	5.27	6.1	7.29	2.97	5.22	4.3	2.74	7.43	5.58
ATCGAAAGGTCGACGAGGTAAGTATACACCGTTT	2.39	3.89	3.66	1.2	4.03	3.14	0.239	4.59	0.679
TCTCGGGGGACACGAAAGGTCAGAGCTCGACATC	4.59	6.13	6.61	2.14	4.9	4.19	2.07	4.39	1.57
TCGGACAGGTGAAGGTAACTCAGGTACGCAGTCG	1.08	0.664	1.17	0.768	0.653	1.33	0.486	0.531	0.395
AGAACGAGGGAACGCTGAGTTGATAGCAGAGTAG	-0.725	-0.0293	0.175	-0.477	-0.0289	-0.362	-1.15	-0.0908	0.248
TAATATAGGTAAACAGGTGAAAGTCCGTAAGTTA	0.737	0.857	0.756	0.169	1.26	0.862	0.313	1.19	0.444
AATACAGGGTCATCGTAGGCGAGAGTACGCACAG	3.47	5.58	4.77	3.52	6.54	4.45	1.32	5.01	3.54
TAGCCTACGTCATTCAGGGGCCAGTATAGAAAGC	0.534	0.54	0.097	-0.122	0.286	0.215	-0.39	-0.219	-0.343
TCTTGTAGATCAATAGAGGTGAAGAAAGTGCGCT	0.962	0.365	0.434	0.561	0.577	2.59	-0.132	0.991	-0.534
ACTTCCGGGTCAACGAGGTTATAGCACGCGTATA	3.44	5.17	4.74	2.62	5.76	4.34	2.68	7.62	4.34
GCCAGCAGGCCATTTGGGTCACTCAATGACGGGC	1.78	1.14	1.3	-0.31	0.736	1.8	0.516	0.978	0.49
ACTAGCAGGCCGAGGGTCACTCAAGATTAGTCCG	2.43	2.41	2.14	0.267	2.49	1.91	-0.126	1.52	0.527
GCTAGTAGGCCATTTGGGTCACTCAATGACGGGC	2.03	0.972	1.33	0.0324	0.766	1.75	0.382	0.995	0.26
CCGATTGGGGCATAAGGTTACCATAAGCCAGCCC	1.76	1.79	1.12	0.0114	1.14	2.16	1.14	0.31	-0.374
CCTTACGGATCACGAGGTTATAGCACGACGAGCG	1.15	0.741	0.714	0.575	1.62	1.52	1.08	1.05	1.06
CATACTGGGTCAGCTAGGCCAGAGTAGGGACGGC	2.13	2.65	3.42	-0.42	1.39	1.53	0.0605	1.19	-0.0161
GTACCAAGGTGTATAGGTCGTTGATGAGTAGGCG	0.761	0.597	0.288	0.186	0.791	0.249	-0.307	0.168	0.945
TCTAGTTGGTCAGGGAGGTCACACACGACGGGTA	4.42	4.31	3.88	1.08	4.14	3.63	2.88	5.4	3.18
CGAACGAGGGCATGAGTTGATACCAAATGCCGAT	1.11	1.48	1.6	2.37	0.992	1.37	-0.127	1.83	1.57
CGGCCAAGGTCATAGGAGGTCAGTGAAGACAGAT	5.15	6.78	7.19	3.51	6.42	5.33	2.88	6.19	4.3
TCGAGTAGGTTAGTCGGGGCATTAAGCCAACATA	0.232	0.0892	-0.106	0.352	-0.0422	1.02	-0.508	1.66	0.177
GGAACGAGGGCAAAGTTGATAGCTTCTGTCGACG	1.06	1.82	1.32	2.55	1.72	1.13	-0.251	1.09	1.22
CGTCCAAGGTCAAGGTCGGTGAAAGAGACTCGAA	4.27	6.3	6.78	3.67	5.99	4.11	2.88	4.2	2.44
TCTAGTTGGTCACGGAGGTGACACACGACGGGTA	1.71	1.6	1.86	0.0966	1.37	1.47	0.665	1.59	0.176

Sequence	PBM binding z-score [1]	PBM binding z-score [2]	PBM binding z-score [3]	PBM binding z-score [4]	PBM binding z-score [5]	PBM binding z-score [6]	PBM binding z-score [7]	PBM binding z-score [8]	PBM binding z-score [9]
GATACAGGGTCAGCTAAAGGCCAGAGTATGGAAA	3.61	6.61	5.01	0.751	4.45	3.02	0.329	3	0.806
ACTCGCAGGCCAAGGGTCACTCAAGATTAGTCCG	3.81	4.36	3.98	1.03	3.97	2.95	0.204	2.89	0.901
CGTCCAAGGTCAATGCTAGGGCAGTGAAAGCATT	4.25	6.47	6.26	3.44	4.5	3.96	1.89	3.92	1.93
ACAGACATGTGATGAAGGTAACTCAGGCTATCAT	-0.417	0.0722	0.176	0.00385	0.168	0.492	-0.106	-0.214	-0.35
CCTAGCAGGCCAATCTGGGGCACTCAAGGCTTGA	0.233	-0.125	0.0351	-0.585	-0.29	1.65	-0.87	-0.786	-0.374
ACTAGCAGGCCAAGTGTGGGTCACTCAAACAAAG	2.25	2.53	1.51	-0.502	0.982	1.44	-0.207	0.53	-0.135
ACAGACAGGTGAGTGAAGGTAACTCAGCTGGACG	0.005	0.297	0.64	-0.506	0.428	1.51	-0.394	-0.401	-0.355
CGTCCAAGGTCAATGCTAGGTCAGTAAAAGCATT	4.89	7.54	6.94	3.31	5.24	4.28	2.63	4.76	2.92
TTACCATGGTGAAGGTCGTTGATCCCTCTGTAGA	0.835	0.184	-0.00813	-0.163	1.07	0.611	-0.36	0.949	0.502
CCTTGCAGGCCAATCTGGGTCACTCAAGGCTTGA	2.28	1.15	1.42	0.233	0.742	3.61	0.612	0.663	-0.0782
CCTAGCAGGCCGGGGTCACTCAAGCATTTCGCTT	3.68	4.98	3.6	1.99	6.81	3.89	2.05	4.94	3.75
TAGCCTAGGTCATGCGGGCCATTATAGTGTCGGC	3.04	4.02	4.28	1.05	3.23	3.16	1.17	4.09	1.49
ATCTCTAGGTAAGACTCATTTCAGTGAAGAACGC	0.362	-0.0496	0.0938	0.594	-0.0279	0.358	0.931	0.308	0.563
GCTCGGAGGACAAGGTCAGAACTTTGTCCGTAGA	2.83	3.15	3.26	0.38	2.6	2.67	0.989	1.37	0.595
GGAACGAGGGCGAGTTGATAGCAGAGTTTGATGG	-0.0873	-0.0842	0.176	1.73	0.0566	-0.305	-0.578	-0.000397	1.12
ACTATTAGTTGAAACGAGGGCAACCGATAGGTTG	1.25	1.01	1.11	0.84	0.792	3.41	0.358	1.63	1.1
CCGACTGGGGCATGGTTACCATAACGCACAGCCA	-0.189	-0.0426	0.399	-0.99	-0.131	-0.641	-0.739	-0.609	-0.781
GCTAGTTGGTCAGTAAAAGGTCATACACCGGTCG	4.93	4.81	3.6	0.515	4.8	3.39	1.35	3.69	2.09
CGTCAAAGTTCTACTAAGGTAACGTAAAGCACGC	0.428	0.172	0.53	0.53	0.138	3.7	1.49	0.34	0.165
TAGCCTAGCTCATGGGCCAGTATACCACGCGAAC	-0.141	-0.422	-0.314	-1.22	-0.408	-0.643	-0.48	-0.717	-0.464
GCTAGCGGGCCATTTGGGTCACTCAATGACGGGC	1.54	0.986	1.19	-0.841	0.742	1.94	0.129	0.753	0.0296
CGTAGTTGGTCAGGAGGTCACACACCGGATATGA	4.25	5.01	4.39	0.895	4.57	3.46	2.18	3.86	3.08
ACATGTAGGTTACATCCGGGTCATTCAGGCTATG	3.01	3.84	2.29	1.4	3	3.83	2.85	4.11	3.73
TAGCCTAGGTCAGATCGGGCCAGTGTACGCTATA	2.17	2.57	3.6	-0.434	1.23	4.03	-0.0774	0.494	-0.614
TCTTGAAGATCAACAGGAGGTTAAGAAAGATCGA	0.572	1.45	0.367	0.56	1.25	0.975	-0.383	0.872	-0.404
